5 compounds from PubChem BioAssay can be followed below.

A word on the inhibition: it is the change of the read-out against control, counted positive when it falls.

A short description of experiment [1]: rapamycin-like changes in RPL19A-GFP expression – cell-based, S. cerevisiae, multiplex flow cytometry, primary screen (AID 1862; in the data active = percent of DMSO control GFP below about 86%;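 note: lower values mimic rapamycin by blocking the RPL19A rise seen in DMSO cells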). Conditions: S. cerevisiae RPL19A-GFP strain, flow cytometry fluorescence, 3 h; at 10 µM; stronger effect = lower value. (In general: A flow cytometer gives signals particle by particle.)
Experiment [2] is described as follows: TOR pathway GLN3 branch reporter MEP2-GFP changes – S. cerevisiae, multiplex flow cytometry, primary screen (AID 1867;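 active = GFP response, as percent of the DMSO control, above the screen-wide mean plus 3 SD, about 139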;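 note: median GFP channel fluorescence of barcode-gated MEP2-GFP cells measured by flow cytometry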). Conditions: S. cerevisiae MEP2-GFP strain, 3 h, at 10 µM, stronger effect = higher value, 100% means same as DMSO wells.
Experiment [3] can be described thus: TOR pathway RTG branch CIT2 reporter changes – S. cerevisiae, GFP fusion, multiplex flow cytometry, primary screen (AID 1870;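 active = percent response above a set limit, the screen-wide mean plus 3 SD, cut at about 130% in these data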;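 note: barcoded CIT2-GFP strain pooled with four other GFP strains with rapamycin as positive control; median GFP fluorescence per well over plate mean of DMSO wells so 100% = DMSO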). The following applies: S. cerevisiae CIT2-GFP expression, 3 h, at 10 µM, stronger effect = higher value.
A short description of experiment [4]: TOR pathway LAP4-GFP level changes – S. cerevisiae, multiplex flow cytometry, primary screen (AID 1873). Conditions: S. cerevisiae LAP4-GFP expression, 3 h, at 10 µM, stronger effect = higher value.
Experiment [5] can be described thus: yeast AGP1-GFP level changes, GLN3 branch – cell-based, multiplex flow cytometry, S. cerevisiae, primary screen (AID 1887;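 active = GFP signal above the screen-wide mean plus 3 SD, that is over about 124.5% of the solvent control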;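 note: AGP1-GFP fusion strain of S. cerevisiae within a five-strain barcoded multiplex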). Conditions: 3 h, at 10 µM, stronger effect = higher value.
Experiment [6] is described as follows: reduced mouse 2C T cell binding to pMHC/ICAM-1 vesicles – MLPCN validation set, flow cytometry, LFA-1/ICAM-1 modulator project, pilot screen (AID 2523;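 active = response below a set limit, under 55% cells CD8-positive and vesicle-bound, and CD8 cells' 90th-percentile brightness under 279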;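 for vesicle binding response: mean PE anti-B7-1 fluorescence of CD8+ cells relative to row control; 100% = QL9-loaded vesicles with DMSO vehicle in the same plate row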). The following applies: 2C mouse CD8+ T cells, at 7 µM, stronger effect = lower value; double positive events: measured here: CD8+/vesicle+ event percentage.
In experiment [7] the target is Integrin beta-1 (Homo sapiens) + Integrin alpha-4 (Homo sapiens) (UniProt P13612+P05556). The experiment is described as follows: alpha4beta1 integrin LIBS antibody binding reduction – U937 cells, HUTS-21 mAb, flow cytometry, validation set, VLA-4 allosteric modulator project, pilot screen (AID 2674;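 active = inhibition above 50%, about 3 SD of the validation set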;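 note: antibody binding induced by the VLA-4 ligand LDV present at three times its Kd; 0% = LDV ligand with antibody and no compound and 100% = antibody without LDV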). Conditions: HUTS-21 LIBS mAb binding, at 6.7 µM, stronger effect = higher value, binding induced by LDV ligand.
Integrin beta-1 (Homo sapiens) + Integrin alpha-4 (Homo sapiens), sequence (P05556 whole entry, looked up): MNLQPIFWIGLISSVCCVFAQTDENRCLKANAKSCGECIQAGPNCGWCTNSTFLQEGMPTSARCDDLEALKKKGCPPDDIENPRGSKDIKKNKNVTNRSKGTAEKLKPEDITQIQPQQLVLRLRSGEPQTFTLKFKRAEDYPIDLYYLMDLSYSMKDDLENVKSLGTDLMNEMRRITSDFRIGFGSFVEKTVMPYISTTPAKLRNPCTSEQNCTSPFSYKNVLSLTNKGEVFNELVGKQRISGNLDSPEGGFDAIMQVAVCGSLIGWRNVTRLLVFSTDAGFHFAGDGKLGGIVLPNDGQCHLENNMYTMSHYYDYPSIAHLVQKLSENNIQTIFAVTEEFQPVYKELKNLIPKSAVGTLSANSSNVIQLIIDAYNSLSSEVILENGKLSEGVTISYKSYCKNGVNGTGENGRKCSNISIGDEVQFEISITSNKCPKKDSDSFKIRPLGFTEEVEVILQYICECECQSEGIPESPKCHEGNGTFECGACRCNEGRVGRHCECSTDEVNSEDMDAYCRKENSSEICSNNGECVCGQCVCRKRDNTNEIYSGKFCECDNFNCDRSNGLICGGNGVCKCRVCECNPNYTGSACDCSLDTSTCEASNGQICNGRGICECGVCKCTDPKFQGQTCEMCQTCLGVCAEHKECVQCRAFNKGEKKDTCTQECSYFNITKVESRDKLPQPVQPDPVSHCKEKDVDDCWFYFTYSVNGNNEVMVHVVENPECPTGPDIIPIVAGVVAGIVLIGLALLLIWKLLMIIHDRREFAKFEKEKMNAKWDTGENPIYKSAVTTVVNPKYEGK
Integrin beta-1 (Homo sapiens) + Integrin alpha-4 (Homo sapiens), sequence (P13612 whole entry, looked up): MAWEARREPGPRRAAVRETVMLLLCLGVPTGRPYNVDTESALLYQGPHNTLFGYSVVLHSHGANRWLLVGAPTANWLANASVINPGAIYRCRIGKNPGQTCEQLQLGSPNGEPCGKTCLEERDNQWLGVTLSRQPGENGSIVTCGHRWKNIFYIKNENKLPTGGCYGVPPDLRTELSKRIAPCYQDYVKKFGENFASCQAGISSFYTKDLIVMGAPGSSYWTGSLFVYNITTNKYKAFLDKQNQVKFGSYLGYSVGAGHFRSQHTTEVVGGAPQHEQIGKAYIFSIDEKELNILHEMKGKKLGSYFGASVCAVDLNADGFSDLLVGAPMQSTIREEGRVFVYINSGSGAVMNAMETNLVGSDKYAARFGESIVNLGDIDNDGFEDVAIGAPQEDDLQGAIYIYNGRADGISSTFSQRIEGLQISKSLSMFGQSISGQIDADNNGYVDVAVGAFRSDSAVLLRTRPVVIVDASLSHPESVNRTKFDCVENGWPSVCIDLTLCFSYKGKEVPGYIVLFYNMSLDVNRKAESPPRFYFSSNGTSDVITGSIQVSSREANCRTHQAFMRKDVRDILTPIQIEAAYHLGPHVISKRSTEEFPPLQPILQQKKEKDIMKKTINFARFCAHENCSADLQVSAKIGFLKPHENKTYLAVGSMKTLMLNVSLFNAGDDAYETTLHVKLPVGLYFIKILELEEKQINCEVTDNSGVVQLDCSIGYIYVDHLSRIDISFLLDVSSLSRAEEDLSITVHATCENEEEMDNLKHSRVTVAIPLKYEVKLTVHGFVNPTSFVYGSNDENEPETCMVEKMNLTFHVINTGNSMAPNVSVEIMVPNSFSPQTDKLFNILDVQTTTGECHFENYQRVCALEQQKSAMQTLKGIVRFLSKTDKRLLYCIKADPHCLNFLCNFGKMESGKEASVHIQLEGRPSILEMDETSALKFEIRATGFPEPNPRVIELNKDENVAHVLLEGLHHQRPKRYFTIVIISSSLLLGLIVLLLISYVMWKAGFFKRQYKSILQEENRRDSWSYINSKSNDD

Experiment [8] can be described thus: calorie-restriction mimetic ROS inhibitors, yeast – validation compound set, pilot screen (AID 2706;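 active = superoxide response below 65% of plate, a cut near 3 SD across the whole screen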;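 note: yeast exposed to compound for one week at 30 degrees C before staining; 100% = mean of all compound wells on the same plate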). The following applies: S. cerevisiae aging, superoxide DHE fluorescence; at 10 µM; stronger effect = lower value.
Experiment [9] deals with Beta-adrenergic receptor kinase 1 (Homo sapiens) (UniProt P25098). The experiment is described as follows: GRK2 binders displacing RNA aptamer, biochemical, validation, human GRK2, bead flow cytometry (AID 488806;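 active = aptamer binding inhibition above 30%, about 3 SD of noise from non-fluorescent compounds; inactive = inhibition at or below 30%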). Conditions: bead-bound GRK2, FAM-aptamer displacement, at 10 µM, stronger effect = higher value.
Beta-adrenergic receptor kinase 1 (Homo sapiens), sequence (P25098 whole entry, looked up): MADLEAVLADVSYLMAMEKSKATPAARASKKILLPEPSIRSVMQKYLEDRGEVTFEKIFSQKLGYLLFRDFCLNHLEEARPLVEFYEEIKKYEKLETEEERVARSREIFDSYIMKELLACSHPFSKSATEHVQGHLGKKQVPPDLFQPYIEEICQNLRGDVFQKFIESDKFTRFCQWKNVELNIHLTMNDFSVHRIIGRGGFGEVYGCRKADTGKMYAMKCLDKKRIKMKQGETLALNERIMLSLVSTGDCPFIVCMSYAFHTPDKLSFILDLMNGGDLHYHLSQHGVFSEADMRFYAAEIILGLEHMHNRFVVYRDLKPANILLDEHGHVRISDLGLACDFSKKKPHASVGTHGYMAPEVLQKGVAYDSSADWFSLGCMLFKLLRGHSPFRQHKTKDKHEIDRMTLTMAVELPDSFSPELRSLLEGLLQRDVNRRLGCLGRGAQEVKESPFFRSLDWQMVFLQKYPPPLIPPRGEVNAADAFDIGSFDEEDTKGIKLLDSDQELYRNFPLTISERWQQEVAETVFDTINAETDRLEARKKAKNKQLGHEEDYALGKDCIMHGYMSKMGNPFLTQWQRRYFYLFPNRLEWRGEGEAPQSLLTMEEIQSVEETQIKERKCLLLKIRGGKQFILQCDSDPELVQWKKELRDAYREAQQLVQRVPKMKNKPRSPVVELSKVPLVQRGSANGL
In experiment [10] the target is Beta-2 adrenergic receptor (Homo sapiens) (UniProt P07550). The experiment is described as follows: agonist-induced loss of surface beta2AR – cell-based, FAP fluorogen, flow cytometry, validation set, pilot screen (AID 504459;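 active = percent response above 42, roughly 3 SD of non-fluorescent test compounds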;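 note: agonist-driven loss of surface beta2AR via internalization measured by FAP dye flow cytometry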). The following applies: Am2.2-beta2AR cells, at 10 µM, stronger effect = higher value.
Beta-2 adrenergic receptor (Homo sapiens), sequence (P07550 whole entry, looked up): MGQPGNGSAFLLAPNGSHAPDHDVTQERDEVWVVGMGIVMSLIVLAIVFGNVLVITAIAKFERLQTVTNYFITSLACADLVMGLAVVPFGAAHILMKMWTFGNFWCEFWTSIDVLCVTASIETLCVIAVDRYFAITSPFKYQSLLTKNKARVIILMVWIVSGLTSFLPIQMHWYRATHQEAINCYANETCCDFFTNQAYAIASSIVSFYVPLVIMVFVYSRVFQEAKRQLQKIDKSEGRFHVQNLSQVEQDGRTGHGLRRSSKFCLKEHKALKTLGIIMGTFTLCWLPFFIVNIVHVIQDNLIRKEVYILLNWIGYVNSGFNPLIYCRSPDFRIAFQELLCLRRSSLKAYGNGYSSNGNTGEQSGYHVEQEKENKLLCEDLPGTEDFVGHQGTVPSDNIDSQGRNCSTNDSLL
The target of experiment [11] is AP-2 complex subunit beta (Homo sapiens) (UniProt P63010). Nature of the experiment: beta-arrestin/AP2 interaction blockers – biochemical, validation set, GST-AP2 beads, flow cytometry, pilot screen (AID 504541;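 active = inhibition above 54%, about 3 SD of non-fluorescent compounds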;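 note: AP2 carries R879A mutation and is captured from E. coli lysate; bead-bound FITC arrestin peptide fluorescence measuring arrestin peptide binding to AP2; 0% = DMSO wells and 100% = excess unlabeled arrestin peptide control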). Conditions: FITC arrestin peptide, at 10 µM, stronger effect = higher value, AP2 beta2 appendage fragment, R879A mutant.
AP-2 complex subunit beta (Homo sapiens), sequence (P63010 whole entry, looked up, the tested form may be a part, one chain of several): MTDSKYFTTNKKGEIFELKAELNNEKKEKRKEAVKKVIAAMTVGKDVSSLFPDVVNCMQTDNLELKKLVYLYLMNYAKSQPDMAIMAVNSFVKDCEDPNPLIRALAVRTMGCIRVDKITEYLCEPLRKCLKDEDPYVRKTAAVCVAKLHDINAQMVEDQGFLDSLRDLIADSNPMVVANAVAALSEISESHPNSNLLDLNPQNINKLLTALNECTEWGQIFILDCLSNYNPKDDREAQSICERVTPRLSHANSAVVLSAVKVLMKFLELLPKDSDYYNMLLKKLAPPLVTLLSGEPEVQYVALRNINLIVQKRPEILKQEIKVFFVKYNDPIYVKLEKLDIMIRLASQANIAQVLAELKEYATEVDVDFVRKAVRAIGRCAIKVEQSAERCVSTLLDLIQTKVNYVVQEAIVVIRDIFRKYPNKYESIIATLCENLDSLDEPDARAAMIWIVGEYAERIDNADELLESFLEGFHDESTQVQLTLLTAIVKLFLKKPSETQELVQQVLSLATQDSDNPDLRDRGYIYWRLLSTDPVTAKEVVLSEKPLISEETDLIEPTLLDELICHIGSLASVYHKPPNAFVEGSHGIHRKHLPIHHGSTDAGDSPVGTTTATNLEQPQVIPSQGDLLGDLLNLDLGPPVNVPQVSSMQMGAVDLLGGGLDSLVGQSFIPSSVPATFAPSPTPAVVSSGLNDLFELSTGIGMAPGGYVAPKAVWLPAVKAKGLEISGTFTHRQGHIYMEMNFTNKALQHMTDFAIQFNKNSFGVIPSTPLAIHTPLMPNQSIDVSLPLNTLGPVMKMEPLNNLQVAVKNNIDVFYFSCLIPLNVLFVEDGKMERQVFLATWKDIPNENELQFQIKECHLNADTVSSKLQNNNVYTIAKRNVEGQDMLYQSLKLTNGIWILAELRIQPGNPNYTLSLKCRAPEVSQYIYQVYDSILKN
Experiment [12] can be described thus: cytosolic pH regulators acting via V-ATPase – S. cerevisiae, pHLuorin, HTS validation (AID 504600; in the data active = response above about 15%;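 note: plate controls were DMSO for no effect and reference compound for full effect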). Conditions: V-ATPase proton transport, at 10 µM, stronger effect = higher value.
Experiment [13] has as its system anti-desmoglein-3 scFv antibody binding to human DSG3. The experiment is described as follows: blockers of pathogenic pemphigus antibody–desmoglein-3 binding – biochemical, validation compound set, bead-based, flow cytometry, pilot screen (AID 588368;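 active = binding below the plate cutoff, the plate median minus 3 SD, with a reading above zero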;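 note: signal is the median channel fluorescence of bead-bound GFP antibody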). The following applies: Protein G beads, DSG3-Fc, scFv-GFP binding, at 10 µM, stronger effect = lower value.
Experiment [14] in a line: Nile Red efflux blockade in pump-expressing yeast – validation compound set, multiplex, phenotypic, pilot screen (AID 588506;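 active = efflux inhibition above 0.42, the validation set average plus 4 SD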;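 note: Nile Red retained in cells so higher fluorescence means more efflux inhibition; 0 = negative control wells and 1 = enniatin B 25 µM full block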). Conditions: S. cerevisiae pump-expressing triplex, Nile Red efflux flow cytometry; at 10 µM; stronger effect = higher value; the pumps come from Candida albicans.
For experiment [15], the target named is ATP-binding cassette sub-family B member 6 (Homo sapiens) (UniProt Q9NP58). Nature of the experiment: blockers of ABCB6-driven porphyrin uptake – K562-ABCB6 cells, flow cytometry, validation set, pilot screen (AID 588550;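 active = inhibition above the screen-wide mean plus 3 SD, about 51%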;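 note: 0% = DMSO wells and 100% = benzethonium chloride 70 µM positive control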). The following applies: K562-ABCB6 porphyrin accumulation, 1 h, at 10 µM, stronger effect = higher value.
ATP-binding cassette sub-family B member 6 (Homo sapiens), sequence (Q9NP58 whole entry, looked up): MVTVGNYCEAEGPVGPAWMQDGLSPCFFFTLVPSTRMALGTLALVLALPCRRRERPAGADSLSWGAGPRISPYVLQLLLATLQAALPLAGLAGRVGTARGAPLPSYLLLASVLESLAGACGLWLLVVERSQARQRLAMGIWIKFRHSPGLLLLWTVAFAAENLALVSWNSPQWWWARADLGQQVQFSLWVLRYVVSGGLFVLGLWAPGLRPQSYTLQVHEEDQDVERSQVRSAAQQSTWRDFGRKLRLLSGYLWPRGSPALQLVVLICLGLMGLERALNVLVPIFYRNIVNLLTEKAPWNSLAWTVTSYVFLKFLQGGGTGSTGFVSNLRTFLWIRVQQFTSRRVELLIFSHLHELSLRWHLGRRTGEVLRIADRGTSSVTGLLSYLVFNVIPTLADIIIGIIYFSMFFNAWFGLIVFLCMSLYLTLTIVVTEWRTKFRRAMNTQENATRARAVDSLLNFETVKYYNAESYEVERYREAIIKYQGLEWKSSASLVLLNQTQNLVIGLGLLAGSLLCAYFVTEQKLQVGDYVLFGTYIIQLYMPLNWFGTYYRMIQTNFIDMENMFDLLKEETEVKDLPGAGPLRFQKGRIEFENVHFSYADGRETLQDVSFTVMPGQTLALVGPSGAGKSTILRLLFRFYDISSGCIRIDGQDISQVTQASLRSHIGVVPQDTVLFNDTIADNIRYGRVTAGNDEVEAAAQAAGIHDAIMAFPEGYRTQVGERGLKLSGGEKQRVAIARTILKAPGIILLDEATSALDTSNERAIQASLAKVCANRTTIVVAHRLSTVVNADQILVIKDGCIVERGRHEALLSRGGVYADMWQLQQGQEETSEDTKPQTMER
The nature of experiment [16]: AML differentiation inducers, ER-HoxA9 marrow cells – cell-based, GFP/MAC1 double positive, flow cytometry, validation set, primary screen (AID 588685;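 active = differentiation response of at least 50%, scaled between solvent and reference control, from cells with both markers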;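 note: compound exposure lasts four days before antibody staining and flow analysis; 0% = DMSO wells and 100% = 5 µM fulvestrant positive control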). The following applies: stronger effect = higher value, normalized: vehicle 0, fulvestrant 100.

Records with an inconclusive call do not appear. Calls of active or inactive are those of the source.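 Rule for the calls, unless noted: active = GFP signal, as percent of the solvent control, above the screen mean plus 3 SD, about 149; inconclusive = no reading because the compound's own fluorescence upset strain identification; inactive = the rest.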

In the case of `CCn1c(N2CCN(CC(=O)c3c(C)n(C)c4ccc(OC)cc34)CC2)nc2c1c(=O)[nH]c(=O)n2C`, the percent of DMSO control GFP in experiment [1] is 101% (inactive). The GFP response vs DMSO in experiment [2] was 104% (inactive); in [4], 91.4% (inactive). The percent response of DMSO control in [3] was 97.8% (inactive). Besides, the GFP response, % of DMSO in [5] was 99.9% (inactive). This compound came in with a double positive events in experiment [6] of 60%. Besides, the vesicle binding response in experiment [6] was 206% (inactive). The results for the inhibition in [7], in experiment [11] and in experiment [15] were -18.1% (inactive), 12.1% (inactive) and 23% (inactive), respectively. Further, the superoxide response (% of plate) in experiment [8] is 100% (inactive). The aptamer binding inhibition in experiment [9] was 1% (inactive). Further, the response in experiment [10] is -1.41% (inactive); in experiment [12], -2.91% (inactive). Besides, the binding (% of control) in experiment [13] was 101% (inactive). In experiment [14], the efflux inhibition (fraction of control) is -0.26 (inactive). The differentiation response in experiment [16] was -2.69% (inactive).

On to `Cc1nc(N)nc2c1CCCC2`, for which the percent of DMSO control GFP in experiment [1] is 89.1% (inactive). In addition, the results for the GFP response vs DMSO in experiment [2] and in [4] were 133% (inactive) and 74.8% (inactive), respectively. Moreover, the percent response of DMSO control in [3] is 99.2% (inactive). Also, the GFP response, % of DMSO in [5] is 94.9% (inactive). This compound also had a double positive events in [6] of 62.1%. Besides, in [6], the vesicle binding response was 179% (inactive). Also, the inhibition in experiment [7] is 6.46% (inactive); in [11] it was -2.43% (inactive); in experiment [15], 13% (inactive). For the same compound, the superoxide response (% of plate) in [8] is 102% (inactive). In experiment [9], the aptamer binding inhibition was 5% (inactive). The response in experiment [10] was -4.6% (inactive); in experiment [12] it was -0.37% (inactive). Also, the binding (% of control) in experiment [13] is 109% (inactive). Further, the efflux inhibition (fraction of control) in experiment [14] was -0.31 (inactive). Besides, the differentiation response in experiment [16] was -9.83% (inactive).

In the case of `O=C(O)CCCCCNC(=O)Nc1ccc2c(c1)OCCO2`, in [1], the percent of DMSO control GFP was 101% (inactive). Moreover, the values for the GFP response vs DMSO in experiment [2] and in experiment [4] were 115% (inactive) and 77% (inactive), respectively. For the same compound, the percent response of DMSO control in experiment [3] is 112% (inactive). The GFP response, % of DMSO in experiment [5] is 91.2% (inactive). Further, in [6], the double positive events turned out to be 49.7%. Besides, the vesicle binding response in experiment [6] is 207% (inactive). Moreover, the inhibition in experiment [7] is -12% (inactive); in experiment [11] it was -7.04% (inactive); in experiment [15], 7% (inactive). Besides, the superoxide response (% of plate) in [8] is 105% (inactive). The aptamer binding inhibition in experiment [9] is -3% (inactive). Further, the response in [10] is -9.55% (inactive); in experiment [12], -4.4% (inactive). Besides, the binding (% of control) in [13] was 108% (inactive). Besides, the efflux inhibition (fraction of control) in experiment [14] was 0.12 (inactive). Also, the differentiation response in experiment [16] was -3.28% (inactive).

Turning to `O=C1c2cccc3cccc(c23)C(=O)N1c1ccccn1`, in experiment [1], the percent of DMSO control GFP is 107% (inactive). Moreover, the values for the GFP response vs DMSO in experiment [2] and in [4] were 101% (inactive) and 97.3% (inactive), respectively. The percent response of DMSO control in experiment [3] is 109% (inactive). Also, the GFP response, % of DMSO in experiment [5] is 107% (inactive). Besides, the double positive events in experiment [6] stood at 58.2%. Besides, the vesicle binding response in experiment [6] was 79.7% (inactive). Also, the inhibition was 9.92% (inactive) in experiment [7], 1.31% (inactive) in experiment [11] and -11% (inactive) in experiment [15]. The superoxide response (% of plate) in [8] is 107% (inactive). The aptamer binding inhibition in experiment [9] is 4% (inactive). The values for the response in experiment [10] and in experiment [12] were -9.79% (inactive) and 3% (inactive), respectively. Moreover, the binding (% of control) in [13] was 95.3% (inactive). The efflux inhibition (fraction of control) in experiment [14] is -0.07 (inactive). For the same compound, the differentiation response in experiment [16] is -1.71% (inactive).

Consider `Cc1ccc(/C=N/Nc2nc(C(C)(C)C)cs2)o1`, for which, in experiment [1], the percent of DMSO control GFP was 103% (inactive). The GFP response vs DMSO in [2] was 106% (inactive); in experiment [4], 98.2% (inactive). Besides, the percent response of DMSO control in experiment [3] is 95.8% (inactive). Also, the GFP response, % of DMSO in experiment [5] was 97.8% (inactive). The double positive events in experiment [6] worked out at 69.4%. Further, in experiment [6], the vesicle binding response is 302% (inactive). The inhibition in experiment [7] was 17.3% (inactive); in experiment [11], -1.54% (inactive); in experiment [15] it was 114% (active). In addition, in [8], the superoxide response (% of plate) was 80.8% (inactive). Also, in experiment [9], the aptamer binding inhibition is 5% (inactive). Moreover, the response in experiment [10] is 4.35% (inactive); in experiment [12], 6.19% (inactive). For the same compound, the binding (% of control) in experiment [13] is 102% (inactive). Also, the efflux inhibition (fraction of control) in [14] is 0.51 (active). Moreover, the differentiation response in experiment [16] is 7.2% (inactive).
